Reference: the OligoGym collection

What follows are sequences tested against TPPP3 (assay: pooled miR-30 sensor sort-seq; sequence = guide strand). Conditions: shRNA.

Sequence | sensor-assay potency score (higher = more potent)
ACTGTCGTCCAGGATGTCCTGC | -0.739
TTTAGTGACGCCCACATTGGCT | -0.692
TCGTCCAGGATGTCCTGCCGTC | -0.707

Each sequence was assayed against TPRX1 in the same assay as above. Conditions: shRNA.

Sequence | sensor-assay potency score (higher = more potent)
TTGAACCACACCTGCAGCTGTT | -0.741
TTCTTGGTACTGAGAGGTCATG | -1.73
TTTCATTCACAGAGCCACCCTC | -0.302
TGGTGGAGGCTGCAGATCGTGG | -1.98
TAGAGTCATCCCCTTCTTGGTA | -0.907
TAGGGGTAGGAGCAGCTCTGTG | -1.84
TGAAGTGAGGGAATAACTGGGT | 0.243
TGAACCACACCTGCAGCTGTTG | -0.826
TTCATTCACAGAGCCACCCTCC | -0.83
TTGGAGCTGGGACTGAGCCTGA | -0.894
TCGGGCTTGGGATCTGAGCTGG | -0.605
TTGCCCATAGAGTCATCCCCTT | -0.764

What follows are sequences tested against TRAFD1 in the same assay as above. Conditions: shRNA.

Sequence | sensor-assay potency score (higher = more potent)
TAACTGGTTACTTGCAGCCTGT | -0.902
TTTGCCTTTGCAGTTCTGCTGC | 0.136
TTTATGTCACTGAGAGACCTGG | -0.674
TTCTATTGTGGAAAACATCTGA | 0.311
TTCCTGCTTAGTATCATCCAGG | -0.814
TTGCACTCTCTTCACCACCCTC | -0.942
TTCTTCAAACAGATTATTCTGA | 0.585
TGCAGTTGTCACACAGTCGAGT | -0.879
TTATTCTGAATTGAAACCTGGG | 0.55
TTGGTTGGTAGTTCTATTGTGG | -0.193
TTGCAGTTGTCACACAGTCGAG | -1.47

What follows are sequences tested against TRAPPC2L in the same assay as above. Conditions: shRNA.

Sequence | sensor-assay potency score (higher = more potent)
TACCTTGTAGTCCTCCGTGGGG | -0.92
TTCGTTGTCTCGAAGGGCTGTG | 0.76
TTCAGCTCGTTCTCCGTAGGGG | 0.103
TTGTGTAGCTTCCGGAACATGC | -0.801
TTTCGTTGTCTCGAAGGGCTGT | 0.949
TTGGAGTTGGTGACGTAGCCGT | -0.459
TTGCACATCACGTCTGTGTAGG | 0.239
TTGAGAGAACATGCACAGCTGC | -0.482
TGTAGCTTCCGGAACATGCTGC | 0.0954
TATACCTTGTAGTCCTCCGTGG | 0.16
TGTGTAGGAGTTGTGTAGCTTC | 0.492
TAGTTGAGAGAACATGCACAGC | -1.15
